Activity calls are given as the source filed them. Unless noted, no rule for the calls is given here.

Test [1] relates to Wnt5a (protein binding on small-molecule microarray). As to the kind of experiment: Wnt5a binders on small-molecule microarray, primary screen, biophysical, 635/667 nm fluorescence (AID 1142).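 Also: fluorescence read at 667 nm with signal to noise per printed feature.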 The following applies: 635 nm fluorescence, higher = more signal.
Test [2] is described as follows: cell viability in Huh7 cells, primary screen, cytotoxicity control for HCV replication inhibitor project, CellTiter-Glo luminescence, basal, 48 h (AID 1143).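 Also: Huh7 hepatoma cells carrying a hepatitis C replication reporter with no stimulus; test concentration not given here.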 The following applies: Huh7 HCV replicon, higher = more signal, called active from +8 up or from −8 down.
Test [3] is described as follows: P. aeruginosa biofilm formation inhibitors, primary screen, PAO1 strain, BacTiter-Glo luminescence, LB-PBS (AID 1144). The note with it: 12 h, higher = more signal.
Test [4] can be described thus: CREB reporter modulators without forskolin, primary screen, cell-based, PC12, CRE-LacZ reporter, unstimulated (AID 1145). The following applies: no forskolin, luminescence, 4.5 h, higher = more signal, called active from +8 up or from −8 down.
Test [5] can be described thus: CREB reporter modulators under forskolin, primary screen, cell-based, PC12, CRE-LacZ reporter, forskolin-stimulated (AID 1146).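 Also: PC12 cells with 6xCRE LacZ reporter stimulated by forskolin 10 µM; beta-galactosidase reporter signal reflecting CREB driven transcription.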 The following applies: luminescence, 4.5 h, higher = more signal, called active from +8 up or from −8 down.
In test [6] the target is Streptavidin (Streptomyces avidinii) (UniProt P22629). As to the kind of experiment: streptavidin binders on small-molecule microarray, primary screen, artefact control for SMM compound annotation, biophysical, 635/667 nm fluorescence (AID 1147).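 Also: signal reflects streptavidin binding to arrayed compounds as a control protein.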 The note with it: streptavidin binding, higher = more signal.
Sequence of Streptavidin (Streptomyces avidinii) (P22629 whole entry, looked up): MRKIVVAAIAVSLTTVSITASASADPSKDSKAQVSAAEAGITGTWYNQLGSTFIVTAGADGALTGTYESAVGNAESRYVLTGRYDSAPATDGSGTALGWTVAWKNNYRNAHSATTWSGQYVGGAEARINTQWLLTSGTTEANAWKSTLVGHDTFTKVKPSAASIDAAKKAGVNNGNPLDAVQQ
Test [7] is described as follows: small-molecule binders of probe aInhba, primary screen, biochemical, small-molecule microarray, 635/667 nm fluorescence (AID 1148).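 Also: score merges 667nm spot fluorescence with signal-to-noise for antibody binding to printed compounds.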 The note with it: higher = more signal.
The target in test [8] is Torsin-1A (Homo sapiens) (UniProt O14656). As to the kind of experiment: torsin A binders from cell lysate, primary screen, small-molecule microarray, wild-type, 635/667 nm (AID 1149). The following applies: COS7 hTOR1A-WT lysate, 635 nm fluorescence, higher = more signal.
Sequence of Torsin-1A (Homo sapiens) (O14656 whole entry, looked up): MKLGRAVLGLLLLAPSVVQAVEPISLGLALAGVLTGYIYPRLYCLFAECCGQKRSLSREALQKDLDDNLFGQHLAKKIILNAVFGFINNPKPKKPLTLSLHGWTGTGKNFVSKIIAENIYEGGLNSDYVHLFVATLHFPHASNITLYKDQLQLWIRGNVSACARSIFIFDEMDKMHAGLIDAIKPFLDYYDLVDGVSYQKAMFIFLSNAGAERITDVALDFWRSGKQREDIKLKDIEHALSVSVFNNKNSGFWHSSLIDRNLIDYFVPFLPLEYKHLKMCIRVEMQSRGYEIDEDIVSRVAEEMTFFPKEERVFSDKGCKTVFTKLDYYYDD
Test [9] has the same target. Nature of the test: small-molecule binders of mutant TOR1A in lysate, primary screen, cell lysate, small-molecule microarray, COS7 lysate, 635/667 nm fluorescence (AID 1150).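 Also: score pools 667 nm emission and signal to noise measuring lysate protein binding.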 The note with it: COS7 hTOR1A mutant lysate, 635 nm fluorescence, higher = more signal.
Test [10] concerns Sonic hedgehog protein (Shh). Nature of the test: small-molecule binders of Shh protein, primary screen, biochemical, small-molecule microarray, 635/667 nm fluorescence (AID 1151).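 Also: Shh protein binding to compounds spotted on small-molecule microarray slides; score combines spot fluorescence intensity with signal-to-noise across triplicate slides.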 The following applies: small-molecule microarray binding, 635 nm fluorescence; higher = more signal.
Test [11] is described as follows: E. coli DRC41 culture turbidity changes, primary screen, E. coli filamentation inducer project, strain DRC41, OD650, 48 h (AID 1152).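 Also: E. coli MC1000 strain DRC41 lacking acrAB efflux pump and sulA.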 The following applies: E. coli DRC41 (acrAB sulA), higher = more signal, called active from +8 up or from −8 down.
Test [12] can be described thus: small-molecule binders of probe aLefty1, primary screen, biochemical, small-molecule microarray, 635/667 nm fluorescence (AID 1153).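 Also: score merges spot fluorescence with signal-to-noise ratio from the scanned slide images.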 The following applies: higher = more signal.
Test [13] is described as follows: PSAC antagonists in infected red cells, primary screen, cell-based, P. falciparum Indochina, OD700, 1 h (AID 1154). The following applies: P. falciparum Indochina infected RBC osmotic lysis, higher = more signal, called active from +8 up or from −8 down.
Test [14] can be described thus: PSAC antagonists in infected red cells, primary screen, cell-based, P. falciparum Indochina, OD700, 2 h (AID 1155).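 Also: lysis reports solute entry through the parasite surface anion channel PSAC; channel blockers reduce lysis of infected cells.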 The following applies: P. falciparum Indochina infected erythrocytes, osmotic lysis OD700; higher = more signal, called active from +8 up or from −8 down.
Test [15] can be described thus: osmotic lysis modulators in infected erythrocytes, primary screen, PSAC antagonist project, cell-based, P. falciparum Indochina, OD700, 3 h (AID 1156). The note with it: higher = more signal, called active from +8 up or from −8 down.
The nature of test [16]: PSAC antagonists in infected red cells, primary screen, cell-based, P. falciparum Indochina, OD700, 18 h (AID 1157). The note with it: P. falciparum Indochina infected erythrocytes, osmotic lysis OD700, 18 h; higher = more signal, called active from +8 up or from −8 down.
Test [17] in a line: modulators of S6 phosphorylation in cells, primary screen, cell-based, A549, cytoblot, luminescence, serum-stimulated (AID 1158).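 Also: serum-stimulated A549 lung adenocarcinoma cells; signal is phosphorylated S6 detected by cytoblot immunostaining with HRP secondary.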 The note with it: A549 phospho-S6 cytoblot, 5 h, higher = more signal.
Test [18] has as its target NADPH oxidase 2 (Homo sapiens) (UniProt P04839). As to the kind of experiment: NOX2-dependent H2O2 signal modulators, primary screen, NOX inhibitor project, cell-based, HEK293-NOX2, PMA-stimulated, Amplex Red fluorescence (AID 1159). Also: test concentration not given here. The note with it: 45 min, higher = more signal, called active from +8 up or from −8 down.
Test [19] concerns the target NADPH oxidase 4 (Homo sapiens) (UniProt Q9NPH5). Nature of the test: NOX4-dependent H2O2 signal modulators, primary screen, NOX inhibitor project, cell-based, HEK293-NOX4, tetracycline-induced, Amplex Red fluorescence (AID 1160). The following applies: 45 min, higher = more signal, called active from +8 up or from −8 down.
For test [20], the target named is NADPH oxidase 5 (Homo sapiens) (UniProt Q96PH1). As to the kind of experiment: NOX5-dependent H2O2 signal modulators, primary screen, NOX inhibitor project, cell-based, HEK293-NOX5, Amplex Red fluorescence (AID 1161). The following applies: HEK293-NOX5, ionomycin, 45 min, higher = more signal.
Sequence of NADPH oxidase 5 (Homo sapiens) (Q96PH1 whole entry, looked up): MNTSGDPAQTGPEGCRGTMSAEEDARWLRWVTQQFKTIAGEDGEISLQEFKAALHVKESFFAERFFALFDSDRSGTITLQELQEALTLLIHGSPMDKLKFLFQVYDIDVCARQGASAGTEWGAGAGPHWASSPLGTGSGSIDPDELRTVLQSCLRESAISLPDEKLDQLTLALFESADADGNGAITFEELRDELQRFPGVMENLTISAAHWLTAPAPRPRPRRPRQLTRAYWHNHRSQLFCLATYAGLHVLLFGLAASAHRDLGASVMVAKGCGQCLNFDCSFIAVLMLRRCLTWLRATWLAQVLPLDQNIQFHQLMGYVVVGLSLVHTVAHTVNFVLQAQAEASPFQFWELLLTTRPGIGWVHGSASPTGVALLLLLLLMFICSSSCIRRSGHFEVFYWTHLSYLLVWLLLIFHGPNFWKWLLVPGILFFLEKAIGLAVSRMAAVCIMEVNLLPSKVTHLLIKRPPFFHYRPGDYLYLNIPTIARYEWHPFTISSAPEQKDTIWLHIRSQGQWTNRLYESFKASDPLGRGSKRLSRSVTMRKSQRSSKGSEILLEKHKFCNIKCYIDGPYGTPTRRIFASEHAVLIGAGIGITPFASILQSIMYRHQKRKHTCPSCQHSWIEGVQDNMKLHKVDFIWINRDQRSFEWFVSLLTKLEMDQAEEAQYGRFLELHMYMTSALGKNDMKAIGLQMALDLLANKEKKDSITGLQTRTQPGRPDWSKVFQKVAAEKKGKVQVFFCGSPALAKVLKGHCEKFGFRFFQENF

Sequence of NADPH oxidase 4 (Homo sapiens) (Q9NPH5 whole entry, looked up): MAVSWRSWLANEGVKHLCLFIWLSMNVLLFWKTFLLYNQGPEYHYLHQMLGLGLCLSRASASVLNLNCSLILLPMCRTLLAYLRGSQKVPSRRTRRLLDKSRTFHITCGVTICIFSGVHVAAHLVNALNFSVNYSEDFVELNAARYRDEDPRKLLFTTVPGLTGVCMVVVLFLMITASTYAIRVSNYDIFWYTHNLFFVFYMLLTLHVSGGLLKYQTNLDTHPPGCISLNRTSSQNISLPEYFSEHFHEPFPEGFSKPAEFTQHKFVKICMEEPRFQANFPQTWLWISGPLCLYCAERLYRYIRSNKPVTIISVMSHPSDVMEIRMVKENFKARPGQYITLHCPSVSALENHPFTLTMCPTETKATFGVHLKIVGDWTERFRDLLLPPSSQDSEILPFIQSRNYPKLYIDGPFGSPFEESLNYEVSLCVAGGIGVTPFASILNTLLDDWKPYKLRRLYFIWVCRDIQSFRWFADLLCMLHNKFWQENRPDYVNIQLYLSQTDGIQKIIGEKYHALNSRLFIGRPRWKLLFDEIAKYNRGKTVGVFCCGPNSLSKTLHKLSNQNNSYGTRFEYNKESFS
Sequence of NADPH oxidase 2 (Homo sapiens) (P04839 whole entry, looked up): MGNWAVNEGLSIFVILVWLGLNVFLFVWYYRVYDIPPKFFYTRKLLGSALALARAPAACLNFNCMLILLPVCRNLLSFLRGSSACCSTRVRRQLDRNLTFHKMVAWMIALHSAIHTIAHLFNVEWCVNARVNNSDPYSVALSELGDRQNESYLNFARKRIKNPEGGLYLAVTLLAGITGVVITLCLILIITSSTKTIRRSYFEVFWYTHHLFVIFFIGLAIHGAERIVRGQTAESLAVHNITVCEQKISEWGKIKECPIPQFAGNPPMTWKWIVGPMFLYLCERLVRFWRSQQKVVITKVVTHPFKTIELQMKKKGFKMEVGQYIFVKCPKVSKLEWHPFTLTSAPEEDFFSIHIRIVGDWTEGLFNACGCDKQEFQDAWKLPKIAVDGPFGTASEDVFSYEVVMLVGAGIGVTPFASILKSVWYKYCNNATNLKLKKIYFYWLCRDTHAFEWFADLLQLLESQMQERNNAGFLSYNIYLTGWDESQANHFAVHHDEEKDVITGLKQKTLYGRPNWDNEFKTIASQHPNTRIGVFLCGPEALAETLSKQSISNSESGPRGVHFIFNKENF

In the case of `O=C1[C@H]2[C@H]3[C@H](O)[C@H](O)CC(=NO[C@@H]4O[C@H](CO)[C@@H](O)[C@H](O)[C@H]4O)[C@@H]3CC[C@H]2C(=O)N1c1ccc(F)cc1F`, the composite z-score is 0.166 in test [1]; 0.38 in test [6]; -0.0719 in test [7]; 0.851 with Torsin-1A (Homo sapiens) [8]; 1.1 with Torsin-1A (Homo sapiens) [9]; 0.51 in test [10]. In test [12], this compound had a composite z-score of -0.0145. For the same compound, the z-score was 0.115 (inactive) in test [2]; 0.593 (inactive) in [3]; 0.0711 (inactive) in test [4]; 0.767 (inactive) in test [5]; 0.178 (inactive) in test [11]; -0.219 (inactive) in [13]. For the same compound, the z-score in [14] is 0.363 (inactive); in test [15], -0.444 (inactive); in test [16] it was 0.205 (inactive); in test [17] it was -0.709; in test [18], 0.455 (inactive); in test [19] it was 0.199 (inactive). In [20], this compound gave a z-score of -0.606.

On to `COC(=O)CC=C[C@H](C)[C@@H](OCc1ccccc1Br)C(C)C`, for which the composite z-score in test [1] was -0.106; in test [6], 0.228; in test [7] it was -0.128; with Torsin-1A (Homo sapiens) [8] it was 0.066; with Torsin-1A (Homo sapiens) [9], 0.674; in test [10] it was 0.438. In test [12], the composite z-score was -0.149. Moreover, the z-score in [2] was 0.298 (inactive); in test [3] it was -0.643 (inactive); in test [4], 0.194 (inactive); in test [5], 0.615 (inactive); in test [11] it was 0.358 (inactive); in [13], 0.644 (inactive). The z-score in [14] was 0.673 (inactive); in [15] it was 1.01 (inactive); in [16], 0.589 (inactive); in test [17], 0.104; in [18], 1.04 (inactive); in [19], 0.478 (inactive). In test [20], this compound had a z-score of 0.457.

In the case of `CCOC(=O)CCN1C(=O)[C@H]2[C@H]3[C@H](O)C=CC(=O)[C@@H]3CC[C@H]2C1=O`, the composite z-score in [1] is -0.244; in [6], 0.225; in test [7], 0.0104; with Torsin-1A (Homo sapiens) [8] it was 0.327; with Torsin-1A (Homo sapiens) [9] it was -0.364; in test [10], 0.425. The composite z-score in test [12] was 0.0479. Besides, the z-score in test [2] was 0.507 (inactive); in test [3], -0.281 (inactive); in [4], -0.115 (inactive); in [5], -0.297 (inactive); in [11], -0.221 (inactive); in test [13] it was -0.0882 (inactive). The z-score in test [14] is 0.501 (inactive); in test [15], -0.233 (inactive); in [16], 0.352 (inactive); in [17] it was 0.146; in test [18], 1.22 (inactive); in test [19], 0.463 (inactive). In test [20], this compound returned a z-score of -0.244.

As for `Cc1cc(C)c(-c2cc([C@H](C)ON=C3[C@H]4CCn5c(=O)n(-c6ccccc6)c(=O)n5[C@H]4[C@H](O)[C@@H]4O[C@H]34)on2)c(C)c1`, the composite z-score in [1] was 0.266; in test [6], 0.548; in test [7] it was -0.0066; with Torsin-1A (Homo sapiens) [8] it was 0.595; with Torsin-1A (Homo sapiens) [9] it was 0.754; in test [10], 0.767. Also, the composite z-score in test [12] was 0.218. The z-score was -1.72 (inactive) in [2]; 1.96 (inactive) in test [3]; 0.229 (inactive) in [4]; 1.43 (inactive) in [5]; -0.0555 (inactive) in [11]; 1.43 (inactive) in test [13]. Also, the z-score in test [14] is 0.322 (inactive); in test [15], 0.347 (inactive); in [16] it was 0.391 (inactive); in test [17] it was -0.914; in test [18], 0.0599 (inactive); in [19], 0.68 (inactive). The compound also gave a z-score in [20] of -0.114.

With `COCCOC(=O)N1C(=O)[C@@]2(c3ccccc31)[C@H](C(N)=O)[C@H]1C(=O)O[C@H](c3ccccc3)[C@H](c3ccccc3)N1[C@@H]2c1ccccc1OCCO`, the composite z-score amounted to 0.491 in test [1]; 0.662 in test [6]; 0.126 in test [7]; 0.918 with Torsin-1A (Homo sapiens) [8]; 0.815 with Torsin-1A (Homo sapiens) [9]; 1.19 in [10]. In addition, the composite z-score in test [12] was found to be 0.144. Besides, the z-score is -4.01 (inactive) in [2]; 1.67 (inactive) in [3]; 0.362 (inactive) in [4]; 0.406 (inactive) in [5]; 0.582 (inactive) in [11]; 3.59 (inactive) in [13]. Moreover, the z-score in test [14] was 1.14 (inactive); in [15], -0.0776 (inactive); in test [16] it was 1.2 (inactive); in test [17], 0.404; in test [18], 1.56 (inactive); in test [19], 1.43 (inactive). Further, the z-score in test [20] was found to be 0.483.

As for `COC(=O)c1c(CC[C@@H](CO)NC(=O)N[C@H](Cc2ccccc2)Cn2cc(-c3ccccc3N)nn2)oc(C(C)=O)c1C(=O)OC`, the composite z-score in test [1] was -0.0029; in [6] it was 2.14; in test [7] it was 0.449; with Torsin-1A (Homo sapiens) [8], 0.481; with Torsin-1A (Homo sapiens) [9] it was 0.794; in [10] it was 0.352. This compound also yielded a composite z-score in [12] of 0.5. Moreover, the z-score in [2] is -0.145 (inactive); in test [3] it was 0.41 (inactive); in [4], 3.84 (inactive); in [5], -0.687 (inactive); in test [11], 0.144 (inactive); in [13], 29.7 (active). In addition, the z-score is 15.5 (active) in test [14]; 0.845 (inactive) in test [15]; 1.73 (inactive) in [16]; 0.211 in test [17]; -2.69 (inactive) in test [18]; 0.681 (inactive) in test [19]. In [20], this compound had a z-score of 1.74.

With `Cc1ccc(S(=O)(=O)N[C@@H]2COC(=O)[C@H](C)COC(=O)CC=C[C@H]2C)cc1`, the composite z-score in test [1] was 0.0114; in test [6] it was 0.134; in test [7], -0.224; with Torsin-1A (Homo sapiens) [8] it was 1.06; with Torsin-1A (Homo sapiens) [9], 0.615; in test [10], 1.91. This compound also returned a composite z-score in test [12] of -0.0493. For the same compound, the z-score in [2] was 0.405 (inactive); in [3], 0.317 (inactive); in test [4], 0.0676 (inactive); in test [5], -0.262 (inactive); in test [11], -0.786 (inactive); in test [13] it was 0.345 (inactive). For the same compound, the z-score in [14] is 0.408 (inactive); in test [15], 0.563 (inactive); in [16] it was -0.0893 (inactive); in test [17], -0.648; in [18] it was -0.108 (inactive); in test [19], 0.174 (inactive). Moreover, the z-score in test [20] is 0.343.

For `O=C1O[C@@H](c2ccccc2)[C@@H](c2ccccc2)N2[C@@H](c3ccc(OCCO)cc3)[C@]3(C(=O)Nc4ccccc43)[C@@H](C(=O)N3CCN(c4ncccn4)CC3)[C@H]12`, the composite z-score in [1] turned out to be 0.22; in test [6] it was 0.557; in test [7] it was 0.175; in the test with Torsin-1A (Homo sapiens) [8], 0.403; with Torsin-1A (Homo sapiens) [9] it was 0.94; in [10], 1.14. The same compound returned a composite z-score in test [12] of -0.0347. The z-score in test [2] was -0.704 (inactive); in test [3], 0.349 (inactive); in [4], 0.865 (inactive); in [5] it was 3.05 (inactive); in test [11], 0.777 (inactive); in test [13] it was 17.4 (active). The z-score is 3.91 (inactive) in test [14]; 2.06 (inactive) in test [15]; 1.28 (inactive) in test [16]; -0.183 in test [17]; 1.09 (inactive) in test [18]; 0.368 (inactive) in [19]. Moreover, the z-score in [20] was 1.

Source of the values: PubChem BioAssay.
